Assay results reported in PubChem BioAssay (NCATS).
Records with an inconclusive call do not appear. Where a call stands in place of a potency, no number is given. The source made the active and inactive calls. Calls follow the shape of the dose curve; as a rule, active = well fitted inhibition curve with a large enough effect; inconclusive = small, poorly fitted or top-dose-only effect; inactive = flat fitted curve, though single readings scatter.

experiment: P-glycoprotein substrates identified in KB-8-5-11 adenocarcinoma cell line, qHTS therapeutic library screen (AID 1346987); details: KB-8-5-11 (P-gp overexpressing) viability, CellTiter-Glo, 72 h; series mostly up to 44.5 µM; also: nearly all actives have a fitted effect of over 65% in size
Summary of the method: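 Steps: plate 500 KB-8-5-11 cells/well in DMEM + 10% FCS (colchicine removed); pin compounds in dose-response; incubate 72 h, 37 degree C, 5% CO2; add CellTiter-Glo, 5 min; read luminescence.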
Potency is read from the fitted curve at half-maximal effect.

SMILES | Potency
CC(O)(C(=O)C1CC1(CO)COC1OC(CO)C(O)C(O)C1O)C1C(O)CC2C3CC=C4CC(O)CC(O)C4(C)C3C(O)CC21C (stereo unspecified) | 0.611 µM (active)
C[C@@H]1C[C@H]2O[C@@]3(O[C@@H]2C(C)(C)O)C(O)[C@@]2(C)C4CCC5C(C)(C)[C@@H](O[C@H]6OC[C@H](O)[C@@H](O)[C@@H]6O)CC[C@@]56C[C@@]46CC[C@]2(C)C13 (stereo partly specified) | inactive
CCCn1cc2c(nc(NC(=O)Nc3ccc(OC)cc3)n3nc(-c4ccco4)nc23)n1 | inactive
CN(CC1COCCO1)S(=O)(=O)Nc1ccc2ccc3ncc(-c4cnn(C)c4)cc3c(=O)c2c1 (stereo unspecified) | 14.6 µM (active)
C/C=C(\C)C(=O)OC1C(C)C2(O)C(C=C(CO)CC3(O)C(=O)C(C)=CC32)C2C(C)(C)C12OC(C)=O (stereo unspecified) | inactive
COCCCNC(=O)c1ccc(Cn2c(=O)c3ccccc3n(Cc3ccc(C(C)C)cc3)c2=O)cc1 | inactive
